A number with no mark means an inactive call.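 The calls were made as follows: active = compounds whose fitted half-maximal concentration is at most twice the top tested dose; inconclusive = flat curve with 30 to 70% signal loss, or poor fit; inactive = flat, opposite-direction or too weak compounds.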
Experiment: EF1alpha-driven Renilla reporter with control 3'UTR suppression – Clone20-Shn3RL cells, dual-Glo, dry powder, counter-screen for Shn3 3'UTR targeting project, dose response (AID 720716)
Conditions: Renilla luciferase control reporter, 24 h; series mostly up to 35 µM; activity change, negative = inhibition: at the top concentration

Going from `Cc1ccc2cc(CN(CC3CCCO3)C(=O)NC3CCCCC3)c(=O)[nH]c2c1C` (configuration not stated) to `Cc1cc2c(cc(C(=O)N3CCC(C(=O)NC4CCCC4)CC3)n2Cc2c(F)cccc2Cl)o1`, the “activity change, negative = inhibition” value rises from 0% to 10%.

First: CCOC(=O)c1ccc(NC(=O)Cn2ncc(Cl)c(Cl)c2=O)cc1
Second: CCOC(=O)C1CCN(C(=O)c2ccc(OCC(=O)Nc3cccc(C(F)(F)F)c3)c(OC)c2)CC1
The “activity change, negative = inhibition” value of the first is higher: 0% for the first, -12.5% for the second.

`CC(=O)Nc1cccc(NC(=O)CSc2ncc(-c3ccc(Cl)cc3)n2Cc2ccco2)c1` and `CC(C)(C)NC(=O)CSc1nc2ccc(NC(=O)CSc3nnnn3Cc3ccccc3)cc2s1` are the same in “activity change, negative = inhibition” value: 0% for the first, 0% for the second.

Compared with `COc1cc2ncnc(N[C@H](C)c3ccccc3)c2cc1OC`, `COc1ccc(NC(=O)c2nc(S(=O)(=O)Cc3cccc(C)c3)ncc2Cl)c(OC)c1` is higher in “activity change, negative = inhibition” value: -22.5% for the first, 0% for the second.

`CC(=O)N1CCN(C(=O)CCc2cc(C(C)(C)C)c(O)c(C(C)(C)C)c2)CC1` and `Cc1cc(N2CCCC2=O)cc(C)c1S(=O)(=O)NCCOc1ccc(C(C)(C)C)cc1` are the same in “activity change, negative = inhibition” value: 0% for the first, 0% for the second.

Compared with `COc1cc(CN2CCc3ccccc3C2)ccc1O`, `CCOC(=O)C1(Cc2ccc(Cl)cc2)CCN(C(C)Cc2ccc(O)c(OC)c2)CC1` (configuration not stated) is higher in “activity change, negative = inhibition” value: -29.2% for the first, -20% for the second.

First: CN(C)c1nc(-c2ccccn2)nnc1-c1ccccc1
Second: CN(C(=O)COc1ccccc1C(=O)NCCOc1ccccc1)c1ccccc1
The “activity change, negative = inhibition” value of the first is higher: 20% for the first, -12.5% for the second.

Compared with `COc1ccc(NS(=O)(=O)c2ccc(C(=O)N3CCCCCC3)cc2)cc1`, `COc1ccc(Nc2nc(N3CCCCC3)c3ccccc3n2)cc1` is higher in “activity change, negative = inhibition” value: -26.7% for the first, 0% for the second.

Compared with `CCCOc1ccccc1C1CC(=O)Nc2cc3c(cc21)OCO3` (configuration not stated), `O=c1c2ccccc2nc2n1C(CSCc1ccc(Cl)cc1Cl)CS2` (configuration not stated) is higher in “activity change, negative = inhibition” value: -33.3% for the first, -12.5% for the second.

Going from `Fc1ccc(-n2nnnc2-c2cnc(-c3cccs3)nc2C(F)(F)F)cc1` to `Nc1nonc1C(=O)NCCNCc1cc(Br)ccc1OCc1ccc(F)cc1`, the “activity change, negative = inhibition” value falls from -12.5% to -22.5%.

Compared with `O=C(c1nnsc1S(=O)c1ccc(Cl)cc1)N1CCOCC1` (configuration not stated), `CN(CC(=O)Nc1cccc(S(=O)(=O)N2CCOCC2)c1)CC(=O)Nc1ccc(Cl)c(C(F)(F)F)c1` is higher in “activity change, negative = inhibition” value: -12.5% for the first, 0% for the second.

Going from `COc1ccccc1N1CCN(c2ncc(C(=O)N3CCN(c4cccc(Cl)c4)CC3)c3ccccc23)CC1` to `COc1ccc2c(c1)c(CC(=O)Nc1cc(C)ccc1C)c(C)n2C(=O)c1ccc(Cl)cc1`, the “activity change, negative = inhibition” value falls from 20% to 16.7%.

Going from `O=C1CSc2ccc(C(=O)Nc3cccc(S(=O)(=O)Nc4ccc(Br)cc4)c3)cc2N1` to `CCCc1nnc(NC(=O)c2nc(S(=O)(=O)Cc3ccc(C)cc3)ncc2Cl)s1`, the “activity change, negative = inhibition” value falls from 0% to -25%.

For `CC(C)[C@H](NC(=O)OC(C)(C)C)c1nnc(S(=O)(=O)Cc2c(F)cccc2Cl)o1`, the “activity change, negative = inhibition” value was -25%.

Reference: PubChem BioAssay AID720716 (Broad Institute, 2013)
